Inconclusive results are not listed. Values without a mark were called inactive. Activity calls are given as the source filed them. Calls come from the whole dose curve; as a rule, active = well fitted activation curve with a large enough effect; inconclusive = small, poorly fitted or top-dose-only effect; inactive = no such curve, though single readings can be large or run the other way.
Assay: qHTS Multiplex Assay to Identify Dual Action Probes in a Cell Model of Huntington: Cytoprotection confirmation (ATP)
Details: PC12 HttQ103 induced, ATP luminescence 40 h; series mostly up to 46.1 µM; cytoprotection, positive = protection: at the top concentration
Text: NIH Chemical Genomics Center [NCGC]
NIH Molecular Libraries Probe Production centers Network [MLPCN]
Assay Submitter (PI): Wei Zheng
Huntington's disease is a neurodegenerative disorder caused by a trinucleotide repeat expansion in Exon 1 of the Huntingtin gene. The CAG trinucleotide encodes glutamine and polyglutamine expansions cause cell death in selective areas of the brain. Huntington polyglutamine repeats have the tendency to form aggregates which are observable in later stages of the disease. The exact nature of the aggregates, whether toxic, protective, or insignificant, is unclear.
A stable PC12 cell line containing a gene fusion of Exon 1 of the Huntingtin gene linked to GFP under the control of the inducible ecdysone promoter were used as the cell-based model of Huntington Disease for high throughput screening. Exon 1 of the Huntingtin gene contained an expansion of 103 polyglutamines (Q103) which, when expressed, caused cell death and distinct, bright GFP aggregates. The amount of cell death and the size and intensity of GFP aggregates increased over time and induction level. The cell death were quantified with a measurement of ATP content in the cells. A maximal 40-50% of cell death was observed when the Huntington gene was induced in this cell line.
We optimized this assay in a homogeneous 1536 well format. A quantitative high throughput screen (qHTS) was conducted on the PC12 cells which were induced to express the toxic fusion construct. Small molecules which prevented cell death were identified by using a luminescent ATP quantification method (Perkin Elmer's ATPlite).
PC12 cells stably containing a construct with an ecdysone inducible promoter expressing GFP fused to the exon 1 of HTTQ103 (Huntington protein which containing a 103 ployglutamine expansion) were used.
NCGC Assay Protocol Summary:
Sequence, Parameter, Description
1, Reagent, 5 uL 1500 cells/well 1536 TC treated White clear bottom plate
2, Compound, 23 nL Tebufenozide inducer (100 nM final) to all columns
3, Compound, 23 nL 40 uM to 0.5 nM Libraries
5, Reagent, 5 ul ATPLite cell death assay reagent
6, Detector, 4 sec integration with a Viewlux Luminescent
Media consisted of phenol red free DMEM + 5% equine serum (Hyclone # SH30072.03 ), 5% supplemented Bovine Calf Serum (Hyclone # SH30074.03 ), 1x pen/strep, no G418

SMILES | Potency | cytoprotection, positive = protection [%]
CC(=O)c1ccccc1-c1csc2ncnc(Sc3nnnn3C)c12 | 31.6 µM (active) | –
Cn1nnnc1Sc1ncnc2scc(-c3cccc(S(C)(=O)=O)c3)c12 | – | -108
Cn1nnnc1Sc1ncnc2scc(-c3ccc(N)cc3)c12 | – | 6.19
Cn1nnnc1Sc1ncnc2scc(-c3ccc4ccccc4c3)c12 | 12.6 µM (active) | –
O=C(c1ccccc1)c1ccc2n1CCC2C(=O)O (stereo not given) | – | 5.43
Cn1nnnc1Sc1ncnc2scc(-c3ccc4c(c3)OCO4)c12 | 22.4 µM (active) | –
O=C(Nc1ccc(Cl)cc1C(F)(F)F)C(Sc1cccc[n+]1[O-])c1ccccc1 (stereo not given) | – | 20.7
CCC(=O)OCCCCCCOc1ccc(C(=O)O)cc1 | – | -1.38
O=Nc1c(-c2c(O)[nH]c3ccccc23)[nH]c2ccccc12 | – | -39.2
Cn1nnnc1Sc1ncnc2scc(-c3cccc4ccccc34)c12 | 8.91 µM (active) | –
N#CCCn1c(Cl)nc2ccccc21 | – | -11.9
O=c1oc2cc(O)ccc2s1 | – | -5.12
COc1ccc(NC(=O)c2sc(SC)nc2N)cc1 | – | -9.58
C[C@]12CC[C@@H]3c4ccc(OC(=O)c5ccccc5)cc4CC[C@H]3[C@@H]1CC[C@@H]2O | – | -43.4
Cn1nnnc1Sc1ncnc2scc(-c3ccc[nH]3)c12 | 12.6 µM (active) | –
COc1cc(Cc2cnc(N)nc2N)cc(OC)c1OC | – | 1.87
Cn1nnnc1Sc1ncnc2scc(-c3cccc(Br)c3)c12 | – | -108
O=C(NCN1C(=O)C2C3C=CC(C3)C2C1=O)Nc1ccccn1 (stereo not given) | – | -8.5
COc1ccc(C2=Nc3cc(C)ccc3OC2)cc1 | – | -74.7
Cn1nnnc1Sc1ncnc2scc(-c3ccccc3C#N)c12 | 28.2 µM (active) | –

SMILES | Potency | cytoprotection, positive = protection [%]
CCOC(=O)c1sc2nc(N3CCOCC3)c3c(c2c1N)CC(C)(C)N(C)C3 | – | -12.7
O=C(Nc1ccccc1)C1=C(O)CC(c2ccco2)CC1=Nc1ccccc1 (stereo not given) | – | -18.2
COc1cccc(C(=O)Nc2ccc(F)c(F)c2F)c1 | – | -15.2
C#CCN(C)CCCOc1ccc(Cl)cc1Cl | – | 24.5
CCc1nc(SCC(=O)N2CCCC2)c2ccccc2n1 | – | -17.6
NC(=O)c1sc2nc3c(c(-c4cccs4)c2c1N)CCCCC3 | – | -0.102
Cn1nnnc1Sc1ncnc2scc(-c3cccs3)c12 | 10 µM (active) | –
COc1cc(NC(=O)c2cc3nc(C)cc(C)n3n2)c(OC)cc1Cl | – | -22.2
O=[N+]([O-])c1ccc(O)c2ncccc12 | – | -52.7
O=C(Nc1cccnc1)Nc1ccccc1Cl | – | -24.8
O=C(O)/C=C/C(O)c1ccc(Cl)cc1 (stereo not given) | – | -13.1
Cn1nnnc1Sc1ncnc2scc(Br)c12 | – | -109
CN(C)c1ccc(-c2n(C)c3ccccc3[n+]2C)cc1 | – | -37.4
Cn1nnnc1Sc1ncnc2scc(-c3cccc(Cl)c3)c12 | 14.1 µM (active) | –
COc1ccc(-c2csc3ncnc(Sc4nnnn4C)c23)cc1 | 25.1 µM (active) | –
Cn1nnnc1Sc1ncnc2scc(-c3ccc(C#N)cc3)c12 | 10 µM (active) | –
COc1ccc(C(=O)Cc2ccc(OC)c(OC)c2)cc1 | – | -11.5
Cn1nnnc1Sc1ncnc2scc(-c3ccccc3Br)c12 | 35.5 µM (active) | –
CCc1nc(SCC(=O)Nc2nc3c(s2)CCCC3)c2ccccc2n1 | – | -1.68
CC(=O)c1ccc(-c2csc3ncnc(Sc4nnnn4C)c23)cc1 | – | -23.7

— PubChem BioAssay AID2673 (National Center for Advancing Translational Sciences (NCATS), 2010)
